Results as given in PubChem BioAssay (EPA / NIEHS).
“And” between values parts separate entries of the source, which are not always exact repeats. Equal values may be shown once. Results filed as inconclusive are left out. The source holds several records for some structures; these can differ, active in one and inactive in another. The source made the active and inactive calls. Rule for the calls: active = hit-call score of the fitted dose curve at least 0.9, where 1 is the maximum; inconclusive = response in the unintended direction; inactive = score below 0.9.

These compounds were tested against rat CYP2D2, Cyp2d26 (gene 25053) (UniProt P10634) (assay: NVS_ADME_rCYP2D2: NovaScreen (NVS) CYP450-related Enzyme Activity (ADME) Assay for rat CYP2D2 (AID 2283124)).
Experimental: NVS_ADME_rCYP2D2 is a biochemical, single-readout assay that uses extracted gene-proteins in a cell-free assay. Measurements were taken 0.75 hour after chemical dosing in a 96-well plate.NVS_ADME_rCYP2D2 is one of one assay component(s) measured or calculated from the NVS_ADME_rCYP2D2 assay. It is designed to make measurements of enzyme activity, a form of enzyme reporter, as detected with fluorescence intensity signals by Fluorescence technology.Data from the assay component NVS_ADME_rCYP2D2 was analyzed into 1 assay endpoint. This assay endpoint, NVS_ADME_rCYP2D2, was analyzed in the positive analysis fitting direction relative to Acetonitrile as the negative control and baseline of activity. Using a type of enzyme reporter, loss-of-signal activity can be used to understand changes in the enzymatic activity as they relate to the gene Cyp2d2. Furthermore, this assay endpoint can be referred to as a primary readout, because this assay has produced multiple assay endpoints where this one serves a enzymatic activity function. To generalize the intended target to other relatable targets, this assay endpoint is annotated to the cyp intended target family, where the subfamily is xenobiotic metabolism.
Binding assays used specific radioligands (tritiated, iodinated) with non-radioactive competitive displacement ligands in agonist or antagonist protocols (as indicated) and various reference compounds and inhibitors to titrate specific binding to receptors and transporters. Most enzyme assays (CYPs, kinases, phosphatases, proteases, HDACs) used recombinant protein and specific substrates (fluorescence mostly, some colorimetric and radioactive) and inhibitors, followed by a biochemical separation of substrate and product. All assays for the biochemical HTS were initially run in duplicate at a single concentration (10 uM for CYP450 assays and 25 uM for all others). Assay-chemical combinations meeting a pre-defined threshold (e.g., 30% inhibition and other criteria defined below) were then run in singleton concentration-response format with maximum concentration of 20 uM for CYPs and 50 uM for all others. Each assay was run with positive and negative controls, and concurrent controls on every plate. The follow-up (secondary) screen tested active chemical-pairs in concentration series, as well as a few additional assays not tested in the primary screen, some selected negative inactives, and several cases re-run in the concentration series for confirmatory purposes.

Sequence of rat CYP2D2, Cyp2d26 (gene 25053) (P10634 whole entry, looked up): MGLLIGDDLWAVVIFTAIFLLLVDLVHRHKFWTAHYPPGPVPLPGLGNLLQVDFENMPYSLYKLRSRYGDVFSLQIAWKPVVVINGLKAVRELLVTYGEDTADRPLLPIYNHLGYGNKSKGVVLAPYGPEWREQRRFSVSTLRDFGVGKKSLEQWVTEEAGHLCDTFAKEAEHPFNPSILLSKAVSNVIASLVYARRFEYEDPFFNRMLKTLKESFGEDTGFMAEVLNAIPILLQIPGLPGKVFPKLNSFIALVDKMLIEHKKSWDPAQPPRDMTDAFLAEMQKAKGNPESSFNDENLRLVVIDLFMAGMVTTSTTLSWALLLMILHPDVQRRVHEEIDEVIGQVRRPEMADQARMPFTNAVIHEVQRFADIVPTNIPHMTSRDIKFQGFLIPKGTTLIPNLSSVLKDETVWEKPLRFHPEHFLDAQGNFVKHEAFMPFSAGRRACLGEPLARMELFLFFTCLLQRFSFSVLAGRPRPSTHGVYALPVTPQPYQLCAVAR

Compound | AC50 | outcome
CCOC(=O)CC(SP(=S)(OC)OC)C(=O)OCC (configuration not stated) | 6.28 µM (active) | –
CCOP(=S)(OCC)SCn1c(=O)oc2cc(Cl)ccc21 | 2.07 µM (active) | –
CC1COC(Cn2cncn2)(c2ccc(Oc3ccc(Cl)cc3)cc2Cl)O1 (configuration not stated) | 1.4 µM (active) | –
OC(c1ccc(Cl)cc1)(c1cncnc1)c1ccccc1Cl (configuration not stated) | 6.92 µM (active) | –
CCCC1COC(Cn2cncn2)(c2ccc(Cl)cc2Cl)O1 (configuration not stated) | 7.44 µM (active) and 7.78 µM (active) | –
Cc1ccc(-c2c(Cl)nc(C#N)n2S(=O)(=O)N(C)C)cc1 | 4.31 µM (active) | –
COC(=O)C(C)Oc1ccc(Oc2ccc(Cl)cc2Cl)cc1 (configuration not stated) | 7.38 µM (active) and 10 µM (active) | inactive
COc1ccc(C(c2ccc(OC)cc2)C(Cl)(Cl)Cl)cc1 | – | inactive
CCCN(CCC)c1c([N+](=O)[O-])cc(S(N)(=O)=O)cc1[N+](=O)[O-] | 1.3 µM (active) | –
CCOC(=O)C(Cl)Cc1cc(-n2nc(C)n(C(F)F)c2=O)c(F)cc1Cl (configuration not stated) | – | inactive
C#CCOS(=O)OC1CCCCC1Oc1ccc(C(C)(C)C)cc1 (configuration not stated) | 10 µM (active) | –
